# Screening results: PubChem BioAssay, NMMLSC
# RGS7-Gao reg: RGS7-Galphao binding modulators, primary screen, biochemical, multiplexed bead flow cytometry; binding response (% of control), % at 10 µM; 0.35% of 220,000 active; actives lie on both sides; in the data active = binding response below about 49% or above about 150%; inconclusive = no clear call, values can overlap the other calls; inactive = in between;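 also: fluorescent Galphao held in activated GDP-AlF4 state binding bead-coupled RGS7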
# Target sequence (P09471 whole entry, looked up): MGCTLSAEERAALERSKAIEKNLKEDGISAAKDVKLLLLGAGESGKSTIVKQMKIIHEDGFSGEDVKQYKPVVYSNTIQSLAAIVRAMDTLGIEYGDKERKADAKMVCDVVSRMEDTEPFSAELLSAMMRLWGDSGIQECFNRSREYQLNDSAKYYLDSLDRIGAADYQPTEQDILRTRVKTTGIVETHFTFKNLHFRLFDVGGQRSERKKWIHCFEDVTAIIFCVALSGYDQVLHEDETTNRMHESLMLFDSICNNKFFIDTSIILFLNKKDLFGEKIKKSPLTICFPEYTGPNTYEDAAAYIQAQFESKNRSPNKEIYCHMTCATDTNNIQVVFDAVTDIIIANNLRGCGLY
# RGS4-Gao reg: modulators of RGS4 binding to Galphao, primary screen, biochemical, multiplexed bead flow cytometry; Guanine nucleotide-binding protein G(o) subunit alpha (Homo sapiens), P09471; actives lie on both sides; binding response (% of control), % at 10 µM; 0.33% of 220,000 active; AID 1415, 2008; in the data active = binding response below about 49% or above about 150%; inactive = in between;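 also: fluorescent Galphao activated with aluminum fluoride binding bead-coupled RGS4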
# Avidin bead fluor: green autofluorescence of compounds with avidin beads – biophysical, 488/530 nm, flow cytometry, artefact control, profiling panel; compound fluorescence 488/530 nm; active compounds read high; AID 1775, 2009; 0.38% of 220,000 active; fluorescence (KMESF) at 10 µM; in the data active = fluorescence above about 47
# RGS16-Gao HTS: modulators of RGS16 binding to Galphao, primary screen, biochemical, human proteins, multiplexed bead flow cytometry; binding response (% of control), % at 10 µM; 0.38% of 220,000 active; bead-based flow cytometry RGS16-Galphao binding, fluorescence; actives lie on both sides;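 also: Galphao activated by GDP with aluminum fluoride before binding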
# RGS8-Gao: RGS8-Galphao binding modulators, primary screen, biochemical, multiplexed bead flow cytometry | Guanine nucleotide-binding protein G(o) subunit alpha (Homo sapiens), P09471 | response (percent of control binding), % at 10 µM | 0.34% of 220,000 active | actives lie on both sides; in the data active = response below about 60% or above about 140%; inactive = in between;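 also: Galphao activated as the GDP aluminium fluoride complex binding bead-coupled RGS8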
# GSH fluor: compound fluorescence on glutathione beads, profiling panel, artefact control, biophysical, 488/530 nm, flow cytometry | GSH beads flow cytometry, compound fluorescence 488/530 nm; active compounds read high | fluorescence (KMESF) at 10 µM | 0.25% of 190,000 active; in the data active = fluorescence above about 89;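 also: glutathione beads carrying GST-tagged Bcl family fusion proteins plus one bare bead set; values are compound well signal with DMSO vehicle wells as background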
# RGS-Gao: modulators of RGS–Galpha-o binding, primary screen, biochemical, multiplexed beads, flow cytometry, RGS4/7/8/16/19; AID 1504, 2009; 99% of 1,600 active; RGS4–Galpha-o binding response, % at 10 µM; shares compounds with RGS16-Gao HTS; multiplexed bead flow cytometry;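 also: fluorescently labeled Galpha-o bound to GDP with aluminium fluoride binding biotinylated RGS beads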
# Biotin-avidin: disruption of biotin probe capture by avidin, counter-screen for RGS protein interaction modulators, biochemical, flow cytometry, bead-based. shares compounds with RGS16-Gao HTS. streptavidin beads, fluorescein-biotin binding. inhibition, % at 10 µM. 1,700 tested, under 10 active. AID 1783, 2009;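 active = inhibition above 50%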;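 also: median green fluorescence of gated singlet beads compared with DMSO control wells; 0% = DMSO wells and 100% = complete loss of bead fluorescence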
# RGS8-Gao single: RGS8-Galphao binding modulators, confirmation, biochemical, multiplexed bead flow cytometry, single concentration. 3% of 1,700 active. shares compounds with RGS16-Gao HTS. AID 1836, 2009. bead-based flow cytometry RGS8-Galphao binding, fluorescence; actives lie on both sides. binding response (% of control), % at 10 µM; in the data active = binding response below about 72% or above about 130%; inactive = in between;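 also: Galphao activated as GDP AlF4 complex before binding bead RGS8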
# RGS7-Gao confirm: RGS7-Galphao binding modulators, confirmation, biochemical, multiplexed bead flow cytometry, single concentration | shares compounds with RGS16-Gao HTS | bead-based flow cytometry RGS7-Galphao binding; actives lie on both sides | response (percent of control binding), % at 10 µM | 7.8% of 1,700 active | AID 1837, 2009; in the data active = response below about 75% or above about 130%; inactive = in between;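 also: fluorescent Galphao activated with GDP and aluminum fluoride binding bead-coupled RGS7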
# RGS16-Gao conf: modulators of RGS16-Galphao protein binding, confirmation, biochemical, single concentration, multiplexed bead flow cytometry; shares compounds with RGS16-Gao HTS; bead-based flow cytometry; actives lie on both sides; response (% of control binding), % at 10 µM; 4% of 1,700 active; in the data active = response below about 74% or above about 130%; inactive = in between;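 also: Galphao activated as the GDP aluminium fluoride complex binding bead-coupled RGS16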
# RGS4-Gao confirm: modulators of RGS4-Galphao protein binding, confirmation, biochemical, single concentration, multiplexed bead flow cytometry. shares compounds with RGS16-Gao HTS. actives lie on both sides. binding response (% of control), % at 10 µM. 4% of 1,700 active. AID 1840, 2009; in the data active = binding response below about 74% or above about 130%; inactive = in between
# RGS19-Gao conf: regulators of RGS19-Galphao binding, confirmation, biochemical, single point, multiplexed bead flow cytometry; shares compounds with RGS16-Gao HTS; bead-based flow cytometry RGS19-Galphao binding; actives lie on both sides; response (percent of control binding), % at 10 µM; 5% of 1,700 active; in the data active = response below about 50% or above about 160%; inactive = in between;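 also: 100% = no compound control and 0% = blank background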
# Target sequence (P09471 whole entry, looked up): as above
# Target sequence (P49795 whole entry, looked up): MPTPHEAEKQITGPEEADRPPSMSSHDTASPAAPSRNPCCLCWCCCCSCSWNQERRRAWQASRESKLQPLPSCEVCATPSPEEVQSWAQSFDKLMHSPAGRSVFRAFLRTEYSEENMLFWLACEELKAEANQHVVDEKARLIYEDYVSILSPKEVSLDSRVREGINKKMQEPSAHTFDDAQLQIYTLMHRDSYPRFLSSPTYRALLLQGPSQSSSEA
# * = called active by the depositor; u = inconclusive; x = no result given; [ ] = dose if it differs, or a comment. Rows were chosen to be rich in hits. Some 1.2% of all compounds tested hit in one or more screens of this group. Unless noted, no rule for the calls is given here.
SMILES,RGS7-Gao reg,RGS4-Gao reg,Avidin bead fluor,RGS16-Gao HTS,RGS8-Gao,GSH fluor,RGS-Gao,Biotin-avidin,RGS8-Gao single,RGS7-Gao confirm,RGS16-Gao conf,RGS4-Gao confirm,RGS19-Gao conf
COc1ccc(CCNC(=O)COC(=O)C23CC4CC(CC(Br)(C4)C2)C3)cc1,87,91,8,14*,76,7,91*,1,104,104,107,104,102
O=C(NCCc1ccncc1)Nc1ccccc1Cl,194*[activator],88,126*,97,95,9,88*,0,97,89,97,97,86
NC(=O)c1ccc(F)cc1,18*,24*,2,12*,15*,17,x,-1,105,111,107,110,100
CC1Cc2ccccc2N1C(=S)NC(=O)C1(C)CC1(Cl)Cl (centres undefined),13*,8.4*,4,7.2*,31*,15,x,0,99,99,101,101,98
O=C(Nc1ccc(Cl)cc1)Nc1cc([N+](=O)[O-])ccc1F,98,98,4,103,101,9,x,x,x,x,x,x,x
Nc1nnc(SCC(=O)OCC(=O)NC23CC4CC(CC(C4)C2)C3)s1,u,19*,-1,7.7*,13*,12,x,0,106,109,107,105,97
O=C(Nc1nc(-c2ccccc2)c(C(=O)c2ccccc2)s1)c1ccc(S(=O)(=O)N2CCCC2)cc1,381*[activator],297*[activator],172*,349*[activator],135,64,x,1,104,101,101,103,91
CC(C)c1onc(C(=O)N2C(C)CCCC2C)c1[N+](=O)[O-] (centres undefined),99,99,3,107,102,10,x,x,x,x,x,x,x
CCOC(=O)C(=Cc1ccc(-n2ccnc2)cc1)C(=O)OCC,u,4.6*,-2,-2.5*,6.7*,10,x,-2,100,105,100,103,94
CCc1oc(C(=O)OC)cc1CSC(=N)N,u,97,6,99,98,x,x,x,x,x,x,x,x
NS(=O)(=O)c1cccnc1Nc1c(Cl)cccc1Cl,179*[activator],208*[activator],108*,213*[activator],128,202*,x,0,104,108,106,106,103
COc1ccc(C(=S)N2CCOCC2)cc1OC(=O)c1cc([N+](=O)[O-])c(C)c([N+](=O)[O-])c1,107,100,14,104,101,16,x,x,x,x,x,x,x
Cc1cc(=O)oc(C)c1C(=O)NC1CCCCCCC1,101,102,22,107,106,10,x,x,x,x,x,x,x
Cc1ccc(CN2CCSc3ccc(C(=O)NCc4cccnc4)cc32)cc1,u,96,8,93,98,13,x,x,x,x,x,x,x
O=C(/C=C/c1ccc(N2CCC(c3ccccc3)=N2)cc1)c1ccccc1,153*[activator],113,28,111,97,172*,113*,x,x,x,x,x,x
Cc1nc(NC(=O)COC(=O)C2=NNC(=O)CC2)c(Cl)cc1Cl,97,98,13,99,100,13,x,x,x,x,x,x,x
Cc1cc(N)ccc1-n1c(C)ccc1C,98,101,28,98,98,10,x,x,x,x,x,x,x
OC12CCCCC1C(c1ccc3c(c1)OCO3)N(Cc1ccccc1F)CC2 (centres undefined),158*[activator],113,130*,106,101,10,113*,1,98,102,97,101,96
Cc1ccc(Cn2nnc3c(=O)[nH]c(C4CCCN(S(=O)(=O)c5ccccc5)C4)nc32)cc1 (centres undefined),80,73,9,-107*,73,19,73*,0,105,99,107,105,109
CC(O)[C@H]1CNC(=O)C(=O)N1CC1(c2ccccc2)CC1 (some centres undefined),u,106,7,101,104,x,x,x,x,x,x,x,x
COc1ccccc1N1C(=O)C2C(c3ccc(F)cc3)NN(C(=O)c3ccc(C)cc3)C2C1=O (centres undefined),u,108,11,105,108,13,x,x,x,x,x,x,x
CC(C)C(=O)N(Cc1ccccc1)c1ccccn1,208*[activator],251*[activator],116*,244*[activator],113,38,x,-2,102,98,100,100,100
CC(=O)Nc1ccc(OC(=O)c2cc3cc(Br)ccc3oc2=O)cc1,96,102,12,101,103,9,x,x,x,x,x,x,x
Cc1ccc(C(C(=O)NCC2CCCO2)N(Cc2ccccc2)C(=O)c2ccc(-c3ccccc3)[nH]2)o1 (centres undefined),94,97,4,101,97,11,x,x,x,x,x,x,x
COc1ccccc1NS(=O)(=O)c1cc(Cl)ccc1OC,129,125,37,218,144*[activator],17,125*,0,104,103,107,104,98
